The full ranking holds about 33,000 sequences; the median of “E-score (-0.5 to 0.5)” is about -0.0059, and the highest 2% start at about 0.26. The entries come from a sample that favours the highest values as a whole.

The test has as its target T1, Cin5 (UniProt P40917).
T1 sequence: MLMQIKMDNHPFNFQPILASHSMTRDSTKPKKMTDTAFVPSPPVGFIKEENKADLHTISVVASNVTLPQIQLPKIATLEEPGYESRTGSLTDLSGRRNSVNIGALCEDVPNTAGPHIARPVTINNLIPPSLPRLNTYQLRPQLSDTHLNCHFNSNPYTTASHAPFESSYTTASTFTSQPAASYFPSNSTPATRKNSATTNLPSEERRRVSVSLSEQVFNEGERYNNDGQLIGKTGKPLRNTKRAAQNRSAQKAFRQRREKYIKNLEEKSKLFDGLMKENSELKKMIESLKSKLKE
The test can be described thus: PBM E-score (8-mer binding enrichment) (E-score (-0.5 to 0.5)); higher = stronger / more preferred TF binding. Conditions: protein concentration: 100 nM; construct: GST-full length. In short, it runs like this:
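The E-score, a modified Wilcoxon-Mann-Whitney statistic, was computed by the Universal PBM Analysis Suite for every ungapped eight-base word pooled with its reverse complement. Scans behind it were normalised with masliner after bound GST-tagged yeast transcription factors were detected with fluorescent anti-GST. The proteins, at about 100-200 nM, had been applied to universal all-10-mer Agilent arrays made double-stranded by primer extension.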
For the sequence GCGTTAAC, the “PBM E-score” value was determined as 0.00491.

Turning to CAAGCACG, the “PBM E-score” value came to -0.0414.

For the sequence TCTAATCA, the “PBM E-score” value turned out to be 0.231.

With CGGAACGA, the “PBM E-score” value turned out to be 0.287.

For the sequence AGCTGAAG, the “PBM E-score” value amounted to 0.0392.

On to CGACATAC, for which the “PBM E-score” value was 0.104.

On to AGTGAACT, for which the “PBM E-score” value is 0.035.

With GACGTCCC, the “PBM E-score” value came out at -0.0301.

As to AAATTCAT, the “PBM E-score” value was 0.0992.

GATCGTTA: the “PBM E-score” value came out at 0.0193.

For the sequence CTCTGATC, the “PBM E-score” value was determined as -0.162.

CGCAACTA: the “PBM E-score” value was found to be 0.267.

Turning to AAAAGACT, the “PBM E-score” value is -0.205.

In the case of CTTACTAC, the “PBM E-score” value was 0.202.

For the sequence ACAATACA, the “PBM E-score” value is 0.144.

With ACTTTACG, the “PBM E-score” value stood at 0.119.

For the sequence ATTAAATG, the “PBM E-score” value is 0.245.

As for GTATTAGA, the “PBM E-score” value was found to be 0.234.

ATTACACG: the “PBM E-score” value came out at 0.0848.

As to CCGTAATA, the “PBM E-score” value was determined as 0.203.

As for AGGTGAAT, the “PBM E-score” value came to 0.099.

AGTTGTTG: the “PBM E-score” value was 0.0199.

AATGATTC: the “PBM E-score” value was 0.161.

For ATATCGAA, the “PBM E-score” value turned out to be 0.221.

GCCGCTCC: the “PBM E-score” value was -0.305.

As for GAATATCA, the “PBM E-score” value is 0.174.

CAAAAATA: the “PBM E-score” value turned out to be 0.277.

On to AAGTAATA, for which the “PBM E-score” value was 0.247.

AAACTTGT: the “PBM E-score” value is 0.0442.

With ACTTAATA, the “PBM E-score” value was found to be 0.26.

Consider CTATTACA, for which the “PBM E-score” value was found to be 0.181.

For AGGGCCCC, the “PBM E-score” value was found to be -0.322.

In the case of CAAACTAC, the “PBM E-score” value worked out at 0.0495.

In the case of AGACCCAG, the “PBM E-score” value was -0.097.

Consider ATTACTGA, for which the “PBM E-score” value turned out to be 0.108.

On to GTAATCAA, for which the “PBM E-score” value was 0.392.

On to CAGCAGAA, for which the “PBM E-score” value was -0.0607.

As to ATGCTTGA, the “PBM E-score” value is 0.133.

With AATGTAAA, the “PBM E-score” value was found to be 0.19.

Turning to GTAATTAA, the “PBM E-score” value was found to be 0.13.

As for ATAGATTA, the “PBM E-score” value was 0.302.

As for AGTGCCGC, the “PBM E-score” value came out at -0.124.

CGCGATTA: the “PBM E-score” value amounted to 0.263.

For ATAATAGA, the “PBM E-score” value amounted to 0.221.

As to AGATATTA, the “PBM E-score” value is 0.168.

Consider CACCCCCC, for which the “PBM E-score” value stood at -0.498.

In the case of GGGCTAGA, the “PBM E-score” value is -0.149.

Consider GACTGCCC, for which the “PBM E-score” value turned out to be -0.188.

Take AAGTAGAG: the “PBM E-score” value amounted to -0.126.

Regarding AAGCACAT, the “PBM E-score” value was 0.206.

Turning to GCACTTTA, the “PBM E-score” value was -0.0367.

For the sequence AATGCATA, the “PBM E-score” value was 0.116.

For TATAGCCA, the “PBM E-score” value is 0.111.

For CCGTAAGA, the “PBM E-score” value came to -0.122.

ATCACATG: the “PBM E-score” value worked out at 0.00787.

On to AGTAATTG, for which the “PBM E-score” value was 0.132.

CGATGGCA: the “PBM E-score” value was determined as -0.0471.

Regarding GGTCCGCA, the “PBM E-score” value was -0.0684.

Regarding GCGCGGGA, the “PBM E-score” value is 0.012.

As to AATTATAC, the “PBM E-score” value amounted to 0.208.

For AATTGGGC, the “PBM E-score” value came out at 0.0334.

For CTGGACGA, the “PBM E-score” value was -0.129.

As to AACAAAAT, the “PBM E-score” value was 0.269.

With CTACATAA, the “PBM E-score” value was 0.0697.

As for CATATATA, the “PBM E-score” value was found to be 0.322.

Consider GCGCGGAA, for which the “PBM E-score” value is 0.192.

AACAAATG: the “PBM E-score” value came out at 0.0424.

Regarding AGTCAACT, the “PBM E-score” value is -0.157.

Turning to CTACGAGC, the “PBM E-score” value came out at -0.108.

Regarding CTTACGAC, the “PBM E-score” value came to 0.103.

Consider AACAGACT, for which the “PBM E-score” value came out at 0.138.

Consider ACAATAAA, for which the “PBM E-score” value came out at 0.162.

As for ACTAATAC, the “PBM E-score” value was 0.26.

On to ATACAATA, for which the “PBM E-score” value stood at 0.278.

With ATTATTAG, the “PBM E-score” value was 0.0574.

As for CTACCCGA, the “PBM E-score” value was -0.0656.

ACATTATG: the “PBM E-score” value was 0.106.

For CACTGAGG, the “PBM E-score” value is -0.0826.

With GATTCTCC, the “PBM E-score” value was -0.134.

In the case of AGCTTATC, the “PBM E-score” value was 0.204.

Take CGATGCGC: the “PBM E-score” value was 0.0485.

For ATTGATTA, the “PBM E-score” value was 0.317.

Take ATCCCGCA: the “PBM E-score” value is 0.135.

With ATTGTCTA, the “PBM E-score” value is 0.273.

For the sequence ATCAAGCA, the “PBM E-score” value is 0.114.

On to GTTGCTTA, for which the “PBM E-score” value was determined as 0.338.

For ATTAACAC, the “PBM E-score” value amounted to 0.271.

For AACGTAAG, the “PBM E-score” value turned out to be 0.274.

CGGACCCC: the “PBM E-score” value is -0.295.

For the sequence ACCTACTC, the “PBM E-score” value was 0.0706.

ACCAATGC: the “PBM E-score” value is 0.0593.

Turning to CACTAATA, the “PBM E-score” value is 0.158.

For CACGGGAC, the “PBM E-score” value came out at -0.118.

Regarding ATGACGTG, the “PBM E-score” value worked out at 0.191.

For ATAGATTG, the “PBM E-score” value was 0.224.

Regarding GAAATTAA, the “PBM E-score” value was found to be 0.273.

In the case of CAGGGCGC, the “PBM E-score” value worked out at -0.0291.

As to ATTAATTG, the “PBM E-score” value was 0.193.

Turning to GAATATTC, the “PBM E-score” value was determined as 0.265.

On to CAAAGATA, for which the “PBM E-score” value was 0.12.

In the case of ACAATCGT, the “PBM E-score” value was -0.0859.

On to ACTAATAG, for which the “PBM E-score” value came to 0.277.

In the case of TACAATCA, the “PBM E-score” value was 0.152.

Consider CCGAAAGC, for which the “PBM E-score” value came out at -0.328.

In the case of AAGTACTG, the “PBM E-score” value was found to be -0.0282.

Turning to AGATTACG, the “PBM E-score” value came to 0.419.

With ATATATGG, the “PBM E-score” value was 0.24.

Turning to ATAGTTGC, the “PBM E-score” value is 0.272.

Take CATATGTA: the “PBM E-score” value was 0.172.

These data come from the supplement of paper PMC3334620.
